# In PubChem BioAssay AID920 (The Scripps Research Institute Molecular Screening Center, 2007):
# Among all 200,000 compounds or so, about 700 (0.35%) were called active.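 Rule for the calls: active = inhibition above a set limit, the mean inhibition across all tested compounds plus 3 SD (cut at about 34% in these data); inactive = the rest.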 The full list was thinned out, with actives kept by preference.
# Assay: STAT1 signaling inhibitors, primary screen, cell-based, HTS, luciferase reporter (AID 920);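 note: 0% = IFN-gamma with DMSO and 100% = IFN-gamma with 300 µM nifuroxazide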
# Details: NIH 3T3 STAT1-luciferase reporter, IFN-gamma, luminescence; at 5.5 µM; active compounds read high
row,SMILES,inhibition
1,Cc1ncoc1C(=O)NCCC(c1ccccc1)c1ccccc1,-1.04% (inactive)
2,CCOC(=O)C(C)Sc1nc2ccccc2c(=O)n1CC1CCCCC1 (stereo unspecified),2.46% (inactive)
3,CCc1ccc2c(c1)C(c1ccc([N+](=O)[O-])cc1)=NNC(c1ccccc1)=N2,5.38% (inactive)
4,Cc1ccc(-c2cn3cc(C)ccc3n2)cc1,94.3% (active)
5,O=C(CCl)N(Cc1cccc([N+](=O)[O-])c1)c1cccc(Cl)c1,60.4% (active)
6,CCN(CC)S(=O)(=O)c1ccc(NC(=O)c2cccnc2Cl)c(NC(=O)c2cccnc2Cl)c1,10.8% (inactive)
7,COc1ccc(NC(=S)NCCN2CCC(C)CC2)cc1,4.93% (inactive)
8,O=C(CSc1nc2ccc([N+](=O)[O-])cc2[nH]1)c1ccc(Cl)cc1,-9.84% (inactive)
9,NC(=O)C1CCN(Cc2nc3c(Br)cc(Br)cc3c(=O)[nH]2)CC1,3.52% (inactive)
10,Nc1ncc(-c2cc3ccccc3oc2=O)s1,-72.7% (inactive)
11,Nc1ccc(OCC(O)C[n+]2ccc(CCS(=O)(=O)[O-])cc2)cc1 (stereo unspecified),0.06% (inactive)
12,COc1ccc(OCc2cccc(C(=O)N3CCCC3)c2)cc1,17.5% (inactive)
13,O=C1C2C3C=CC(C4CC34)C2C(=O)N1c1nccs1 (stereo unspecified),3.92% (inactive)
14,COc1ccc(C(=O)Nc2ccccc2C(=O)N/N=C/c2ccc(O)c(OC)c2)cc1,99.9% (active)
15,Cc1ccc(NC(=O)CN(C)CC(=O)Nc2cccc(F)c2)cc1[N+](=O)[O-],34.4% (active)
16,Cc1ccc2[nH]cc(CCCN3C(=O)c4ccccc4C3=O)c2c1,0.21% (inactive)
17,CSc1ccc(CN(C)CC(=O)NCc2ccc(F)cc2)cc1,-7.18% (inactive)
18,Cn1cccc1/C=C1\SC(=S)N(NC(=O)c2ccc(Cl)cc2)C1=O,-4.58% (inactive)
19,NC(N)=NCCCc1cn(CC(=O)N2CCNCC2)nn1,3.04% (inactive)
20,CN(CC(=O)Nc1cccc(F)c1)CC(=O)Nc1cccc([N+](=O)[O-])c1,9.08% (inactive)
21,Cc1ccc(N/C(N)=N/c2nc(C(F)(F)F)cc(C(F)(F)F)n2)cc1,-12.9% (inactive)

row,SMILES,inhibition
1,O=C(Nc1ccccc1N1CCN(C(=O)c2ccccc2)CC1)c1ccc2c(c1)OCO2,2.21% (inactive)
2,Cc1ccc2[nH]c(C)c(CCNC(=O)NC3CCCCC3)c2c1,8.57% (inactive)
3,Cn1c(-c2ccco2)nc2cc3ccccc3cc21,36.6% (active)
4,c1c2c(cc3sc(N4CCCCC4)nc13)OCCO2,47.8% (active)
5,C=CCN1C(=O)C(Cc2ccc(OCC)cc2)SC1=Nc1ccc(C(=O)O)cc1 (stereo unspecified),11.1% (inactive)
6,CCCN1C(=O)C(Cc2nc3ccccc3c(=O)n2-c2ccccc2)c2cc(C)ccc21 (stereo unspecified),6.11% (inactive)
7,CCOC(=O)C1(Cc2ccc(Cl)cc2)CCN(C(=O)C2=NNC(=O)CC2)CC1,2.27% (inactive)
8,Nc1ccc(Oc2ccc(Cl)cc2)cc1,-14.9% (inactive)
9,C/C(=N/OC(=O)c1cccc(C(F)(F)F)c1)c1cnccn1,-6.55% (inactive)
10,Cc1noc(C)c1CCC(=O)O,3.78% (inactive)
11,Cn1cc([N+](=O)[O-])c(C(=O)Nc2ccc3c(c2)OCCO3)n1,48.8% (active)
12,CC(=O)c1ccc(-c2nnc(CCC(=O)N(C)Cc3cnc4ccccn34)o2)s1,0.17% (inactive)
13,O=C(CSC(=S)N1CCOCC1)c1ccccc1,-27.1% (inactive)
14,O=C(O)c1ccc(N/N=C/c2cn(-c3ccccc3)nc2-c2cccs2)cc1,-5.55% (inactive)
15,Cc1ccc(C(C)(C)C)c(OCCCCN2CCCC2)c1,9.92% (inactive)
16,CCN(CC)S(=O)(=O)c1ccc(C)c(NC(=O)COc2ccc(Br)cc2Cl)c1,0.32% (inactive)
17,Clc1cccc(-c2nc(NCC3CCCO3)c3ccccc3n2)c1 (stereo unspecified),-0.29% (inactive)
18,COCCn1c(C)cc(C2=NNC(=Nc3ccc(F)cc3)SC2)c1C,-36.4% (inactive)
19,C[C@@H]1C[C@@H]2O[C@H]2/C=C\C=C\C(=O)Cc2c(Cl)c(O)cc(O)c2C(=O)O1,41.3% (active)
20,O=C(CC(O)(C(F)(F)F)C(F)(F)F)Nc1ccc(Cl)c(Cl)c1,48.3% (active)
21,O=C(CSCc1ccccc1)N1CCc2ccccc21,-41.3% (inactive)

row,SMILES,inhibition
1,CCc1cc2c(N3CCN(c4nnc(CC)s4)CC3)ncnc2s1,51.2% (active)
2,O=C(NNC(=O)C1CCN(c2ncccn2)CC1)c1ccccc1,-0.55% (inactive)
3,Cc1cccc(NS(=O)(=O)c2ccc(C)c(C(N)=O)c2)c1,14% (inactive)
4,CC(C)Cn1c(N)c(C(=O)NCc2cccs2)c2nc3ccccc3nc21,-2.91% (inactive)
5,Cc1ccc(CN(C)CC(=O)Nc2cccc([N+](=O)[O-])c2)o1,8.85% (inactive)
6,Cc1ccc(CN2C(=O)N/C(=C/c3cc(C)n(-c4ccccn4)c3C)C2=O)cc1,-13.2% (inactive)
7,COCCNC(=S)N1CCC(NC(=O)C23CC4CC(CC(C4)C2)C3)CC1,-0.94% (inactive)
8,O=C(CC(=O)Nc1ccc(Cl)c(Cl)c1)N/N=C/c1ccc(O)cc1,6.41% (inactive)
9,O=C(COC(=O)c1ccc(F)cc1)Nc1nc2ccc([N+](=O)[O-])cc2s1,-0.42% (inactive)
10,CCOC(=O)N1CCN(C(=O)C2CCN(Cc3ccc(OC)cc3OC)CC2)CC1,5.92% (inactive)
11,COC(=O)C1=C(C)N(C(C)c2ccccc2)C(=O)/C1=C\c1ccco1 (stereo unspecified),6.65% (inactive)
12,CC(=O)N1N=C(c2ccccc2)OC1c1cccnc1 (stereo unspecified),-12.4% (inactive)
13,Cc1ccc(NC(=S)N2CCN(c3ncccn3)CC2)cc1C,0.8% (inactive)
14,CCc1cc(CNC(=O)CC2C(=O)NCCN2CC2CCCCC2)on1 (stereo unspecified),6.89% (inactive)
15,COc1ccc(CC(=O)Nc2cc(S(=O)(=O)N3CCCCC3)ccc2N2CCN(C)CC2)cc1,1.82% (inactive)
16,COc1ccc(C2CC(c3cccs3)=NN2c2nc(C)c(C(C)=O)s2)cc1OC (stereo unspecified),34.5% (active)
17,CCOC(=O)C1(CCOc2ccccc2)CCN(C(=O)c2cncs2)CC1,-0.02% (inactive)
18,O=c1cc(CSc2ccc(Cl)cc2)nc(N2CCOCC2)[nH]1,2.61% (inactive)
19,NC(=O)Nc1ccccc1C(=O)NCCc1ccccc1,-28.8% (inactive)
